Data published in PubChem BioAssay (Tox21).
Several values for one entry are separate records, joined by “and”; a condition that tells them apart may be missing. Identical values can stand only once. Unmarked numbers belong to inactive results. Results filed as inconclusive are left out. Entries that show only a call come without a potency. Activity calls are given as the source filed them. Unless noted, calls come from the whole dose curve; as a rule, active = well fitted curve in the direction sought with a large enough effect in the repeat runs; inconclusive = weak or mixed curves; inactive = no such curve, though single readings can be large; an effect the other way counts as inactive or inconclusive.

Experiments:
[1] = qHTS assay to identify small molecule antagonists of the estrogen related receptor (ERR) signaling pathway from Tox21 library - cell viability counter screen (AID 1224834); note: nearly all actives have a fitted effect of over 30% in size; note: potency is the fitted concentration of half-maximal effect
Method in brief: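 Viability readout (CellTiter-Fluor fluorescence, 30 min at 37 C) multiplexed with the ERR assay; cells treated 17.5 h at 37 C with compounds delivered in DMSO.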

[2] = biological target: Luciferin 4-monooxygenase (Photinus pyralis) (UniProt P08659); test: qHTS assay to identify small molecule inhibitors of firefly luciferase (AID 1224835); note: nearly all actives have a fitted effect of over 25% in size; note: potency is the fitted concentration of half-maximal effect
Sequence of Luciferin 4-monooxygenase (Photinus pyralis) (P08659 whole entry, looked up): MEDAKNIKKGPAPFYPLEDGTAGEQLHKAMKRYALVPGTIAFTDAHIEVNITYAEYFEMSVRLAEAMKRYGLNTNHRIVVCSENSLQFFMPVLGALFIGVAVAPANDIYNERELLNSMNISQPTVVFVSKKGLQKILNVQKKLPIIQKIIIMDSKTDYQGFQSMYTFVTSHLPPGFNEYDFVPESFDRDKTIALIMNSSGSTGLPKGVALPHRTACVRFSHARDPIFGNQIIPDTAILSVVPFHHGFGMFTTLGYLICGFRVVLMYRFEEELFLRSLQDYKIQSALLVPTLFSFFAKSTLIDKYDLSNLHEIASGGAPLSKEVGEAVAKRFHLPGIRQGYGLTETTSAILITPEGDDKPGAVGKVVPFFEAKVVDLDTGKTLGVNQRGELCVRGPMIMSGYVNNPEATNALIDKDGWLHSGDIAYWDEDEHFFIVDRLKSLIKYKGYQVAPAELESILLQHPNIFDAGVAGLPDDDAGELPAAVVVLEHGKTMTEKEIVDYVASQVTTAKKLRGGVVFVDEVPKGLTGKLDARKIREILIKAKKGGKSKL
Method in brief: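 Inhibition of purified Photinus luciferase is measured by luminescence. Substrate levels (D-luciferin, ATP) sit at their KM values. Each compound is tested in a concentration series.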

[3] = qHTS assay to identify small molecule agonists of the constitutive androstane receptor (CAR) signaling pathway - cell viability counter screen (AID 1224836); note: nearly all actives have a fitted effect of over 45% in size
Method in brief: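 Double-stable HepG2 hepatoma cells (hCAR plus CYP2B6-2.2kb) are treated for 23 h at 37 C with test compounds in 15-point concentration series. PK11195 at 0.75 uM final is co-added. Cell viability is quantified by CellTiter-Fluor.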

[4] = biological target: Nuclear receptor subfamily 1 group I member 3 (Homo sapiens) (UniProt Q14994); test: qHTS assay to identify small molecule antagonists of the constitutive androstane receptor (CAR) signaling pathway (AID 1224838);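 note: HepG2 cells stably expressing hCAR with CYP2B6 luciferase reporter stimulated by CITCO; nearly all actives have a fitted effect of over 40% in size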
Sequence of Nuclear receptor subfamily 1 group I member 3 (Homo sapiens) (Q14994 whole entry, looked up): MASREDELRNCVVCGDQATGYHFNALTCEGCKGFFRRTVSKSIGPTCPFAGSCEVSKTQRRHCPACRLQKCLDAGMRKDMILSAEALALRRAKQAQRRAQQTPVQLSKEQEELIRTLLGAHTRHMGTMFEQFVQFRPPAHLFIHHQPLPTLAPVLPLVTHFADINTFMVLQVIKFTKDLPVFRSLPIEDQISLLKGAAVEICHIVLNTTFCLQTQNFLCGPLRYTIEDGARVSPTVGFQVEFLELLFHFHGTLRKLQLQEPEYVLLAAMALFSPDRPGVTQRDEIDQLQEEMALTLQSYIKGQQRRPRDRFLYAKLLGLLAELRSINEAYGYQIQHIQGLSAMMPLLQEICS
Method in brief: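 Quantitative HTS in double-stable HepG2-CYP2B6-hCAR cells. After 4 h plating, cells get compound (15 concentrations) and CITCO at 50 nM final, incubate 24 h at 37 C, then ONE-Glo luminescence is read.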

[5] = biological target: Nuclear receptor subfamily 1 group I member 3 (Homo sapiens) (UniProt Q14994); test: qHTS assay to identify small molecule agonists of the constitutive androstane receptor (CAR) signaling pathway (AID 1224839); note: nearly all actives have a fitted effect of over 15% in size; note: potency is the fitted concentration of half-maximal effect;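 for activation: HepG2 cells stably carrying human CAR and a CYP2B6 luciferase reporter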
Method in brief: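 Readout: firefly luciferase luminescence via ONE-Glo. System: HepG2 double-stable for hCAR and CYP2B6-2.2kb. Conditions: 15-point compound titration, PK11195 at 0.75 uM final, 24 h incubation.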

[6] = qHTS assay to identify small molecule antagonists of the estrogen related receptor signaling pathway with the pleiotropic PPARgamma coactivator (PGC) from Tox21 10K library - cell viability counter screen (AID 1224840; active = well fitted cell-killing curve with a large enough effect in the repeat runs, not every such curve was filed as active; note: nearly all actives have a fitted effect of over 40% in size)
Method in brief: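 Compounds in DMSO, alongside positive and negative controls, were pinned onto PGC/ERR cells (2,000 per well). Exposure lasted 17.5 hours at 37 C, followed by a 30-minute CellTiter-Fluor incubation and fluorescence reading.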

[7] = qHTS assay to identify small molecule agonists of the hypoxia (HIF-1) signaling pathway - cell viability counter screen (AID 1224844; calls by dose curve; note: nearly all actives have a fitted effect of over 50% in size; note: potency is the fitted concentration of half-maximal effect)
Method in brief: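 Luminescent ATP content (CellTiter-Glo, 30 min, room temperature) served as the viability measure in HRE-bla ME-180 cells exposed to compounds for 17 hrs in low-serum medium (0.5% dialyzed FBS).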

[8] = qHTS assay to identify small molecule agonists of H2AX (AID 1224845; active = well fitted activation curve with a large enough effect in the signal ratio in the repeat runs, not every such curve was filed as active; the % refers to the signal ratio)
Method in brief: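 Phospho-H2AX Ser139 measured by HTRF (ex 320 nm; em 665 and 620 nm) after 24 hr antibody incubation. Compounds, 15 concentrations, 0.76% DMSO, were applied to CHO-K1 cells for 3hr at 37C before lysis.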

[9] = qHTS assay to identify small molecule agonists of the hypoxia (HIF-1) signaling pathway (AID 1224846; active = well fitted activation curve with a large enough effect in the signal ratio in the repeat runs, not every such curve was filed as active; the % refers to the signal ratio)
Method in brief: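 Measured by blue/green FRET after loading CCF4-AM: beta-lactamase expressed from a hypoxia response element in ME-180 cells. Test agents were delivered in DMSO and left 17 hrs; cells had been plated 5 hrs earlier in low-serum (0.5% dialyzed FBS) medium.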

[10] = qHTS assay to identify small molecule agonists of H2AX - cell viability counter screen (AID 1224847; calls by dose curve; note: nearly all actives have a fitted effect of over 30% in size; note: potency is the fitted concentration of half-maximal effect)
Method in brief: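 For this counter screen, overnight-attached CHO-K1 cells received test compounds (15 concentrations, 0.76% DMSO final); 3 hr later at 37C, CellTiter-Glo reagent was added and luminescence recorded after 30 min at room temperature.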

[11] = qHTS RealTime-Glo MT Cell Viability Assay in HepG2 cells - 24 hour (AID 1224867); note: nearly all actives have a fitted effect of over 50% in size
Method in brief: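 Luminescence read-out: viable HepG2 cells reduce a prosubstrate to a NanoLuc substrate, giving a signal proportional to live cell number. Reads taken at 0, 8, 16, 24, 32 and 40 h of compound exposure at 37 C.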

[12] = qHTS RealTime-Glo MT Cell Viability Assay in HEK293 cells - 32 hour (AID 1224868); note: nearly all actives have a fitted effect of over 50% in size; note: potency is the fitted concentration of half-maximal effect
Method in brief: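 Nonlytic real-time viability readout: viable cells convert prosubstrate to NanoLuc substrate, giving luminescence proportional to live cell number. HEK293, 600 cells/well, compound added after 5 h, continuous culture at 37 C.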

[13] = A CellTox Green Cytotoxicity Assay to monitor cytotoxicity in HEK293 cells - 0 hour (AID 1224869); note: nearly all actives have a fitted effect of over 50% in size
Method in brief: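 Each value comes from one timepoint of a single continuous run in which HEK293 cells with CellTox Green were exposed to compound for up to 40 h at 37 C, dye fluorescence rising with cell death.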

[14] = qHTS RealTime-Glo MT Cell Viability Assay in HepG2 cells - 40 hour (AID 1224870); note: nearly all actives have a fitted effect of over 50% in size
Method in brief: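 Real-time viability: cells seeded at 600 per well together with NanoLuc and cell-permeant prosubstrate, compounds added after 5 h incubation. Luminescence tracked at 0, 8, 16, 24, 32 and 40 h of exposure.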

[15] = qHTS assay to identify small molecule antagonists of the constitutive androstane receptor (CAR) signaling pathway - cell viability counter screen (AID 1224837); note: nearly all actives have a fitted effect of over 45% in size
Method in brief: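 Fluorescence from CellTiter-Fluor served as the viability signal. Human hepatoma HepG2 cells stably bearing hCAR and CYP2B6-2.2kb received compound plus CITCO (50 nM final) for 23 hr.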

[16] = biological target: Thyrotropin receptor (Homo sapiens) (UniProt P16473); test: qHTS assay to identify small molecule agonists of the thyroid stimulating hormone receptor (TSHR) signaling pathway (AID 1224843; calls by dose curve; note: nearly all actives have a fitted effect of over 45% in size; note: potency is the fitted concentration of half-maximal effect)
Sequence of Thyrotropin receptor (Homo sapiens) (P16473 whole entry, looked up): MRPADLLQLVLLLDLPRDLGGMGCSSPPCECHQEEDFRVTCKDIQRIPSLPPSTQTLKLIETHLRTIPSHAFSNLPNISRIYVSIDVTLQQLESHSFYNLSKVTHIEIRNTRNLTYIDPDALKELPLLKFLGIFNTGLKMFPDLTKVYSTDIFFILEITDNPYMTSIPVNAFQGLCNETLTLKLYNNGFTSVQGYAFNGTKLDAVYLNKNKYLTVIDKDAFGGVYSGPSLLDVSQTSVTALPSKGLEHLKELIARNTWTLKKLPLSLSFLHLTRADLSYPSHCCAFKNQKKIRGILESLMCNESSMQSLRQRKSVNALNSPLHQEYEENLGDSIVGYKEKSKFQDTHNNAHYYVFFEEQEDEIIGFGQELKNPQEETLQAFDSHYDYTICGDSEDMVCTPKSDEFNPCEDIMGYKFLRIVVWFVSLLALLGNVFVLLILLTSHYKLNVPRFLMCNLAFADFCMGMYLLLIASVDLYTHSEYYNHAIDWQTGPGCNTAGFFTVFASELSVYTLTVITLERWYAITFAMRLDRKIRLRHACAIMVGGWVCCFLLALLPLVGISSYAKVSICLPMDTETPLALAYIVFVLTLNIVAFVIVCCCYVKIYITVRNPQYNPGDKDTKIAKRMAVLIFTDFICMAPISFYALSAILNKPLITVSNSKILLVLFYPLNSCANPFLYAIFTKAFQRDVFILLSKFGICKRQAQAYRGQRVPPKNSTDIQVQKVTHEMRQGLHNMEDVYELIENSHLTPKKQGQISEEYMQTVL
Method in brief: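 HEK293 cells stably bearing the thyrotropin receptor were plated at 800 cells/well and challenged with compound (30 min, RT). Accumulated cAMP was quantified via cAMP-d2 competing for cryptate-tagged antibody.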

[17] = qHTS assay to identify small molecule antagonists of the estrogen related receptor signaling pathway with the pleiotropic PPARgamma coactivator (PGC) from Tox21 10K library (AID 1224841; call rule not given here)
Method in brief: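 Compound exposure ran 18 hours at 37 C in PGC/ERR cells (2,000/well) that had first rested 6 hours in a 37 C/5% CO2 incubator. Luciferase activity was then detected with One-Glo after a 30-minute room-temperature step.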

[18] = qHTS assay to identify small molecule agonists of the estrogen related receptor signaling pathway with the pleiotropic PPARgamma coactivator (PGC) from Tox21 10K library (AID 1224842); note: nearly all actives have a fitted effect of over 15% in size
Method in brief: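 Luminescence from One-Glo (30 min, room temperature) measured after PGC/ERR cells had 18 h at 37 C with pinned compound (23 nL in DMSO). Cells had been seeded at 2,000 per well and pre-incubated 6 h.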

[19] = qHTS assay to identify small molecule antagonists of the estrogen related receptor (ERR) signaling pathway from Tox21 library (AID 1224848); note: nearly all actives have a fitted effect of over 50% in size
Method in brief: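 Reading was by luminescence 30 min after ONE-Glo addition. Before that, ERR cells at 2,000 per well had rested 6 h at 37 C/5% CO2 and then received pin-tooled compounds in DMSO for 18 h at 37 C.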

[20] = qHTS assay to identify small molecule agonists of the estrogen related receptor (ERR) signaling pathway from Tox21 library (AID 1224849; calls by dose curve; note: nearly all actives have a fitted effect of over 15% in size); conditions: ERR reporter cell line, ONE-Glo luciferase, 18 h; at 92.4 µM (top of the series)
Method in brief: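 We plated ERR reporter cells, waited 6 h, added compounds in DMSO by pin tool and incubated them 18 h at 37 C. ONE-Glo was then added and luminescence read after 30 min.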

SMILES	Potency [1]	Potency [2]	Potency [3]	Potency [4]	Potency [5]	Potency [6]	Potency [7]	Potency [8]	outcome [9]	Potency [10]	outcome [11]	Potency [12]	Potency [13]	outcome [14]	Potency [15]	Potency [16]	Potency [17]	Potency [18]	Potency [19]	activity change, positive = activation [20]
Nc1cccc(N)c1	inactive	inactive	inactive	inactive	inactive	inactive	inactive	inactive	inactive	inactive	inactive	inactive	inactive	inactive	–	–	–	–	–	–
CC1=C(/C=C/C(C)=C/C=C/C(C)=C/C(=O)O)C(C)(C)CCC1	inactive	39.9 µM (active) and 27.5 µM (active)	inactive	inactive	27.3 µM (active) and 24.3 µM (active) and 10.6 µM (active)	inactive	49 µM (active)	inactive	–	inactive	inactive	inactive	inactive	inactive	–	–	–	–	–	–
CCCCC/C(C=O)=C\c1ccccc1	inactive	inactive	–	inactive	inactive	inactive	inactive	inactive	inactive	inactive	inactive	inactive	–	inactive	inactive	inactive	–	–	–	–
COc1cc(O)c(C(=O)c2ccccc2)cc1S(=O)(=O)O	inactive	inactive	–	inactive	inactive	inactive	inactive	inactive	inactive	inactive	inactive	inactive	inactive	inactive	inactive	inactive	–	–	–	–
O=c1cc[nH]c(=O)[nH]1	inactive	inactive	–	inactive	inactive	inactive	inactive	inactive	inactive	inactive	inactive	inactive	–	inactive	inactive	inactive	inactive	inactive	inactive	–
C#C[C@]1(O)CC[C@H]2[C@@H]3CCc4cc(O)ccc4[C@H]3CC[C@@]21C	27.1 µM (active) and 19.3 µM (active) and 8.41 µM (active)	inactive	inactive	–	–	–	inactive	inactive	inactive	100 µM (active) and 61.9 µM (active)	inactive	8.65 µM (active) and 19.5 µM (active)	inactive	inactive	–	13.6 µM (active) and 21.7 µM (active) and 8.41 µM (active)	–	–	–	–
C=C(C)C(N)=O	inactive	inactive	–	inactive	inactive	inactive	inactive	inactive	inactive	inactive	inactive	inactive	inactive	inactive	inactive	inactive	inactive	inactive	inactive	10.9% and 3.35%
CC(=O)/C=C/C1=C(C)CCCC1(C)C	inactive	inactive	inactive	–	–	inactive	inactive	inactive	inactive	inactive	inactive	inactive	inactive	inactive	–	–	–	–	–	–
